According to PubChem BioAssay:

test: small molecules captured by biotinylated probe aFST – biochemical, small-molecule microarray, fluorescence 635/667, stem cell growth factor project, primary screen (AID 1086); conditions: higher = more signal;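 further: score merges 667 nm fluorescence with signal-to-noise of each printed compound spot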

First: C=CC(COC(C)=O)NS(=O)(=O)c1ccc(Br)cc1 (configuration not stated)
Second: [N-]=[N+]=Nc1ccccc1[C@H]1OC(c2ccc(OCCCO)cc2)=N[C@@]1(CCS(=O)(=O)c1ccccc1)C(=O)O
The composite z-score of the first is lower: 0.0296 for the first, 0.697 for the second.

First: CC(C)NC(=O)[C@@H]1c2ccccc2C(=O)N(Cc2ccccc2)[C@H]1c1ccc(CO)cc1
Second: CC(C)c1ccc(NN2C(C(O)c3cccc(O)c3)C=CC3C(=O)N(c4ccccc4)C(=O)C32)cc1 (configuration not stated)
The composite z-score of the first is lower: -0.194 for the first, 1.33 for the second.

Compound `COCCOC(=O)N1C(=O)[C@@]2(c3cc(C#CCC(C(=O)OC)C(=O)OC)ccc31)[C@H](c1ccc(O)cc1)N1[C@H](c3ccccc3)[C@H](c3ccccc3)OC(=O)[C@H]1[C@@H]2C(N)=O` has a composite z-score of 0.404.

test: binders of probe aHhip on microarray, primary screen, stem cell growth factor project, biochemical, small-molecule microarray, fluorescence 635/667 (AID 1087); conditions: higher = more signal;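 further: score merges spot fluorescence at 667nm with spot signal to noise ratio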

Going from `O=C(OCCF)C1=CCC(c2cccc(Cl)c2)O1` (configuration not stated) to `O=c1cccc(CCc2ccccc2)o1`, the composite z-score rises from -0.226 to 0.0251.

Going from `COC(=O)[C@@]1(Cc2ccc(OC)cc2)[C@H]2c3cc(C(=O)N4CCCC4)n(Cc4ccccn4)c3C[C@H]2CN1C(=O)c1ccccc1` to `COC(=O)[C@@]1(Cc2ccccc2)[C@H]2c3cc(C(=O)N4CCCC4)n(Cc4ccc(C)o4)c3C[C@H]2CN1C(=O)c1ccccc1`, the composite z-score falls from 0.501 to 0.259.

First: CC(C)=CCCC(C)=CC(O)C1C=CC2C(=O)N(c3ccccc3)C(=O)C2N1Nc1ccccc1 (configuration not stated)
Second: COc1ccc(C(O)C2C=CC3C(=O)N(c4ccccc4)C(=O)C3N2Nc2ccc([N+](=O)[O-])cc2)cc1OCc1ccccc1 (configuration not stated)
The composite z-score of the first is lower: 0.0497 for the first, 1.2 for the second.

Compared with `[N-]=[N+]=NCc1ccccc1[C@H]1OC(c2ccc(OCCCO)cc2)=N[C@@]1(CCS(=O)(=O)c1ccccc1)C(=O)N1CCOCC1`, `[N-]=[N+]=NCc1ccccc1C[C@]1(C(=O)O)N=C(c2ccc(OCCCO)cc2)O[C@H]1c1ccccc1` is lower in composite z-score: -0.0391 for the first, -0.261 for the second.

First: CC(C)OC(=O)CC(=O)CC(O)c1ccc(C#N)cc1 (configuration not stated)
Second: C=C(C(=O)CC[C@H](OC(C)=O)c1ccc(OCCO)cc1)C(C)C
The composite z-score of the first is lower: 0.0722 for the first, 0.174 for the second.

Going from `COC(=O)[C@@]1(Cc2ccc(OC)cc2)[C@H]2c3cc(C(=O)N(C)C)n(Cc4c(OC)[nH]cc(C)c4=O)c3C[C@H]2CN1C(=O)c1ccccc1` to `CN(C)C(=O)[C@@]1(CCC(=O)OC(C)(C)C)N=C(c2ccc(OCCCO)cc2)O[C@H]1c1ccccc1`, the composite z-score rises from -0.444 to 0.597.

First: CCCCCCCCCCC(O)C1C=CC2C(=O)N(Cc3ccccc3)C(=O)C2N1n1cnnc1 (configuration not stated)
Second: CCCC[C@H]1OB(O)C[C@H]2C1=C(C)C[C@H]1C(=O)N(Cc3ccccc3)C(=O)[C@H]12
The composite z-score of the first is higher: 0.582 for the first, 0.312 for the second.

Compared with `COC(=O)C[C@@H]1C[C@H](C)[C@]2(O1)C(=O)N(Cc1ccccc1)c1ccc(NC(C)=O)cc12`, `COCC1=C2[C@@H](CCc3ccccc3)OB(O)C[C@@H]2[C@@H]2C(=O)N(Cc3ccccc3)C(=O)[C@@H]2C1` is lower in composite z-score: 0.0012 for the first, -0.201 for the second.

First: C=CCOC(=O)[C@@H]1[C@H]2C(=O)O[C@H](c3ccccc3)[C@H](c3ccccc3)N2[C@H](c2ccc(OCCOC(=O)[C@@H]3C[C@@H]4C(=O)NCC(=O)N4[C@@H]3c3cccc(OCCO)c3)cc2)[C@@]12C(=O)Nc1ccc(I)cc12
Second: COCCOC(=O)N1C(=O)[C@@]2(c3ccccc31)[C@H](C(=O)NC[C@H](O)c1ccccc1)[C@H]1C(=O)O[C@H](c3ccccc3)[C@H](c3ccccc3)N1[C@@H]2c1ccc(OCCO)cc1
The composite z-score of the first is lower: -0.0391 for the first, 0.0283 for the second.

First: CC1CC/C=C\[C@H]2OC34C=CCN(Cc5ccccc5)C(=O)[C@H]3N(CCCCCO)C(=O)[C@@H]4C2C(=O)O1 (some centres not stated)
Second: CN(C)CCCNC(=O)[C@@]1(Cc2ccccc2I)c2ccccc2C(=O)N(Cc2ccccc2C(F)(F)F)[C@H]1c1ccc(CO)cc1
The composite z-score of the first is lower: -0.312 for the first, -0.0645 for the second.

Going from `COc1ccc([Si](C)(C)[C@@H]2[C@@H](CC(=O)N3CCC[C@H]3CO)O[C@]3(C(=O)N(C)c4c(Br)cc(C)cc43)[C@H]2C)cc1` to `CCC[C@@H]1C=C(C(=O)O)[C@H](c2ccc(C)cc2)N1S(=O)(=O)c1ccc(C)cc1`, the composite z-score rises from -0.0427 to 0.099.

Compared with `C=CC[C@@H](OC(=O)Nc1ccc(OC)cc1)c1ccc(O)c2ccccc12`, `C=CCC(OC(C)=O)[C@@H]1[C@@H](N(Cc2cccc3ccccc23)C(=O)c2cccc3ccccc23)c2cc(OCCCO)ccc2N1C(=O)c1ccc2ccccc2n1` (some centres not stated) is higher in composite z-score: -0.0296 for the first, 0.0826 for the second.

First: COCCOC(=O)N1C(=O)[C@@]2(c3cc(C#CCCO)ccc31)[C@H](c1ccccc1OCCO)N1[C@H](c3ccccc3)[C@H](c3ccccc3)OC(=O)[C@H]1[C@@H]2C(=O)N1CCN(c2ncccn2)CC1
Second: O=c1cccc(C=Cc2ccccc2)o1
The composite z-score of the first is higher: 0.463 for the first, -0.0994 for the second.

Work on `O=C/C=C/c1ccc2c(c1)OCO2` yielded a composite z-score of 0.0821.
